Test results reported in the supplement of paper PMC12297408.
Structures can show the parent of a compound that is named as a salt. A number with no mark means an inactive call.

These molecules were tested on Plasmodium falciparum NF54/iGP1_RE9H ulg8 stage V gametocytes (assay: gametocyte viability (luciferase signal relative to DMSO control) (% of DMSO control); higher = less gametocytocidal activity, active = 50 or less). Details: concentration: 1 µM; exposure time: 72 h.
Procedure: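 Synchronous P. falciparum NF54/iGP1_RE9H ulg8 mature stage V gametocytes (day 12) were exposed to Cayman Epigenetics Screening Library compounds at 10 µM or 1 µM for 72 h at 37 °C. Viability was read as RE9H luciferase bioluminescence, normalised to DMSO plate controls (100%); 50 µM methylene blue was the positive control.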

How did the gametocyte viability turn out when Nc1ccn([C@@H]2O[C@H](CO)[C@@H](O)C2(F)F)c(=O)n1 [Gemcitabine] was run?
The gametocyte viability was 91.5.

For CCCCN(Cc1ccc(C(=O)NO)cc1)C(=O)Nc1ccccc1 [Nexturastat A], which gametocyte viability is on record?
Its gametocyte viability is 103.

With Nc1nc(=S)c2[nH]cnc2[nH]1 [6-Thioguanine] as the molecule, how does the gametocyte viability read?
Its gametocyte viability is 90.1.

Which gametocyte viability does the source give for O=C(NCc1ccccc1)c1c(/N=C/c2c(O)ccc3ccccc23)sc2c1CCCC2 here?
Its gametocyte viability is 103.

How did the gametocyte viability turn out when CNCCN1CCC(OCc2ccccc2)CC1 [MS049 (hydrochloride)] was run?
Its gametocyte viability is 84.2.

How did the gametocyte viability turn out when Nc1nccc2c1ncn2C1C=C(CO)C(O)C1O (stereo not given) [3-Deazaneplanocin A] was run?
Its gametocyte viability is 88.8.

CN(C)Cc1c(C(=O)NCCOc2ccc(C(=O)NO)cc2)oc2ccccc12 was tested. Which gametocyte viability did it give?
Its gametocyte viability is 65.8.

With COc1cc2nc(N3CCCN(C)CC3)nc(NC3CCN(Cc4ccccc4)CC3)c2cc1OC as the molecule, how does the gametocyte viability read?
Its gametocyte viability is 71.

How did the gametocyte viability turn out when O=C(NO)c1cccc(C(=O)NCCc2ccccc2)c1 was run?
Its gametocyte viability is 98.3.

With CCOC(=O)C1=CN(Cc2ccccc2)C=C(C(=O)OCC)C1c1ccccc1 as the molecule, how does the gametocyte viability read?
Its gametocyte viability is 80.7.

Cc1cc(C)c(CNC(=O)c2cc(-c3ccc(N4CCN(C)CC4)nc3)cc3c2c(C)cn3C(C)C)c(=O)[nH]1 was tested. Which gametocyte viability did it give?
The gametocyte viability was 78.5.

With Cn1cccc1C(=O)N1CCc2cc(C(=O)NO)ccc2C1 [HDAC6 Inhibitor] as the molecule, how does the gametocyte viability read?
Its gametocyte viability is 87.

With Nc1ccccc1NC(=O)c1ccc(CNC(=O)OCc2cccnc2)cc1 as the molecule, how does the gametocyte viability read?
The gametocyte viability was 83.8.

Which gametocyte viability does the source give for Cn1cc(C(=O)Nc2ccc3c(c2)OCCO3)c2ccccc2c1=O here?
The gametocyte viability was 82.7.

With N[C@H]1C[C@@H]1c1ccc(-c2cccc(O)c2)cc1 as the molecule, how does the gametocyte viability read?
The gametocyte viability was 92.2.

O=C(O)C(Cc1c[nH]c2ccccc12)N1C(=O)c2ccccc2C1=O (stereo not given) was tested. Which gametocyte viability did it give?
Its gametocyte viability is 86.9.

Which gametocyte viability does the source give for COc1cc(O)c2c(c1)oc(=O)c1c3cc(O)c(O)cc3oc21 [Wedelolactone] here?
Its gametocyte viability is 89.6.

With Cc1cc(C)cc(C(=O)NOCCCCCC(=O)NO)c1 as the molecule, how does the gametocyte viability read?
The gametocyte viability was 92.1.

With CN1CCC(=C2c3ccccc3C=Cc3ccccc32)CC1 [Cyproheptadine (hydrochloride hydrate)] as the molecule, how does the gametocyte viability read?
The gametocyte viability was 88.2.

With Nc1ccccc1NC(=O)c1cnccn1 as the molecule, how does the gametocyte viability read?
Its gametocyte viability is 96.3.

Same assay, conditions: concentration: 10 µM; exposure time: 72 h

How did the gametocyte viability turn out when Nc1ccn([C@@H]2O[C@H](CO)[C@@H](O)C2(F)F)c(=O)n1 [Gemcitabine] was run?
Its gametocyte viability is 85.8.

With CCCCN(Cc1ccc(C(=O)NO)cc1)C(=O)Nc1ccccc1 [Nexturastat A] as the molecule, how does the gametocyte viability read?
Its gametocyte viability is 67.7.

Which gametocyte viability does the source give for Nc1nc(=S)c2[nH]cnc2[nH]1 [6-Thioguanine] here?
The gametocyte viability was 94.6.

Which gametocyte viability does the source give for O=C(NCc1ccccc1)c1c(/N=C/c2c(O)ccc3ccccc23)sc2c1CCCC2 here?
The gametocyte viability was 94.2.

Which gametocyte viability does the source give for CNCCN1CCC(OCc2ccccc2)CC1 [MS049 (hydrochloride)] here?
The gametocyte viability was 79.7.

Which gametocyte viability does the source give for Nc1nccc2c1ncn2C1C=C(CO)C(O)C1O (stereo not given) [3-Deazaneplanocin A] here?
The gametocyte viability was 88.1.

Which gametocyte viability does the source give for CN(C)Cc1c(C(=O)NCCOc2ccc(C(=O)NO)cc2)oc2ccccc12 here?
Its gametocyte viability is 59.

How did the gametocyte viability turn out when COc1cc2nc(N3CCCN(C)CC3)nc(NC3CCN(Cc4ccccc4)CC3)c2cc1OC was run?
Its gametocyte viability is 23.3 (active).

Which gametocyte viability does the source give for O=C(NO)c1cccc(C(=O)NCCc2ccccc2)c1 here?
Its gametocyte viability is 64.6.

CCOC(=O)C1=CN(Cc2ccccc2)C=C(C(=O)OCC)C1c1ccccc1 was tested. Which gametocyte viability did it give?
The gametocyte viability was 77.6.

Cc1cc(C)c(CNC(=O)c2cc(-c3ccc(N4CCN(C)CC4)nc3)cc3c2c(C)cn3C(C)C)c(=O)[nH]1 was tested. Which gametocyte viability did it give?
Its gametocyte viability is 62.9.

With Cn1cccc1C(=O)N1CCc2cc(C(=O)NO)ccc2C1 [HDAC6 Inhibitor] as the molecule, how does the gametocyte viability read?
Its gametocyte viability is 91.2.

Which gametocyte viability does the source give for Nc1ccccc1NC(=O)c1ccc(CNC(=O)OCc2cccnc2)cc1 here?
Its gametocyte viability is 88.

Which gametocyte viability does the source give for Cn1cc(C(=O)Nc2ccc3c(c2)OCCO3)c2ccccc2c1=O here?
The gametocyte viability was 79.9.

For N[C@H]1C[C@@H]1c1ccc(-c2cccc(O)c2)cc1, which gametocyte viability is on record?
The gametocyte viability was 79.4.

With O=C(O)C(Cc1c[nH]c2ccccc12)N1C(=O)c2ccccc2C1=O (stereo not given) as the molecule, how does the gametocyte viability read?
Its gametocyte viability is 84.3.

With COc1cc(O)c2c(c1)oc(=O)c1c3cc(O)c(O)cc3oc21 [Wedelolactone] as the molecule, how does the gametocyte viability read?
The gametocyte viability was 81.5.

Cc1cc(C)cc(C(=O)NOCCCCCC(=O)NO)c1 was tested. Which gametocyte viability did it give?
The gametocyte viability was 64.9.

How did the gametocyte viability turn out when CN1CCC(=C2c3ccccc3C=Cc3ccccc32)CC1 [Cyproheptadine (hydrochloride hydrate)] was run?
Its gametocyte viability is 86.6.

Nc1ccccc1NC(=O)c1cnccn1 was tested. Which gametocyte viability did it give?
The gametocyte viability was 89.4.
